The sequences below were run against PPM1E (assay: pooled miR-30 sensor sort-seq; sequence = guide strand). Conditions: shRNA.
Further: reference of the scale not given here.

Sequence	sensor-assay potency score (higher = more potent)
TTGCTTGCTTCTATTTGTGTGA	-0.309
TAGTTCAACAGCTTGGCCCTTT	0.206
TAAAACTTTGGATTAAACCTGA	-0.0256
TACAGCTTTGTTCATGTCCCTC	-0.388
TTTCTCACAAGCATAACCTGGG	0.732
TATATTTGTAGAGCTGCTGCAG	0.13
TTTGGATTAAACCTGAATCTGT	-0.682
TTACATTTAAGAATTGAGCCAT	0.639
TTTTAGATTGAAAACACTGTAC	0.00481
TATTTGTGTGAGATCTAGGTAG	0.201
TAGATTGAAAACACTGTACTTT	0.776
TTGCTTTCTTTGGTGCACCAGG	-0.843

These sequences were tested against PPM1F in the same assay as above. Conditions: shRNA.

Sequence	sensor-assay potency score (higher = more potent)
TTCTGGTCTGTGTGGCTCCATC	-1.7
AAGGTCTGTCTGTAGCAGCTGT	-0.309
TCAAACACAGCAAAGTAGGCGC	-0.108
TTAAATTATATGACACAACAGG	-0.831
TTTCCTGAGAAACATCTGGTCG	-0.801
TTATATGACACAACAGGTCATC	-0.681
TACCTCGCAGCATCCACGCCTC	-0.377
ATATCTGTAAATATGAACCCAC	-0.596
TCTGTCTGTAGCAGCTGTGAAA	-1.23
AACATCTGGTCGGTGCGCCGGA	-0.815
TAAATTATATGACACAACAGGT	-0.732
TATGACACAACAGGTCATCTTG	-0.621

What follows are sequences tested against PPM1J in the same assay as above. Conditions: shRNA.

Sequence	sensor-assay potency score (higher = more potent)
ACAGTCAGTAGTGACATCCCAC	-0.629
TTCCGGACAATGATGGCCCTGC	0.189
TTCACTGCCTAGCAGCTCTGGT	-0.516
TTGGATATAGCGGACATCCCTT	-0.328
TACTCCTGTAACACTCCTCCGA	-0.279
TAGCACATCATCTGGGCAGTGC	-0.403
TTGATGACCTCGGCGTAGCCTG	-0.901
AAGTATCTCTACCAGGTCCTTT	-0.98
TCGATCTTTTTGTAGGCCCAGC	-1.4
TAGATCACAACCAGTGCACAGC	-0.65
TCTTTTTGTAGGCCCAGCCGGT	-1.16
TAGCAGGTAGATCACAACCAGT	-1.29

The sequences below were run against PPP1R13B in the same assay as above. Conditions: shRNA.

Sequence	sensor-assay potency score (higher = more potent)
TTCAGAAATAGACTGCTGCTGA	0.172
TTACATTTCTCTGAGTTCGTTG	-0.0932
TTAACTGACTTATTTAAGGCGC	0.229
TTTCTTCAGCTTGTTCTCCTGG	0.329
